Results as given in PubChem BioAssay (Tox21).
Several values for one entry are separate records, joined by “and”; a condition that tells them apart may be missing. Equal values may be shown once. Inconclusive results are not listed. Entries that show only a call come without a potency. Some structures have more than one record in an assay (separate samples or runs), and their calls can disagree. Activity calls are given as the source filed them. Unless noted, calls come from the whole dose curve; as a rule, active = well fitted curve in the direction sought with a large enough effect in the repeat runs; inconclusive = weak or mixed curves; inactive = no such curve, though single readings can be large; an effect the other way counts as inactive or inconclusive.

Experiments:
[1] = qHTS assay to identify small molecule agonists of the RXR signaling pathway - cell viability counter screen (AID 1159529);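 note: HEK 293T cells carrying an RXR-alpha UAS beta-lactamase reporter; nearly all actives have a fitted effect of over 50% in size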
Method in brief: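 HEK 293T RXRa-bla cells, 2% CS-FBS; 5 h settle; cpd 16 h 37 C, 5% CO2; CellTiter-Glo 30 min RT, luminescence. Tetraoctyl ammonium bromide as positive control.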

[2] = qHTS assay to identify small molecule antagonists of the retinoid acid receptor (RAR) signaling pathway - cell viability counter screen (AID 1159551); note: nearly all actives have a fitted effect of over 35% in size
Method in brief: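 Viability of C3RL4 cells is quantified from ATP by luminescence after 6 h treatment at 37 C with compounds and 1 uM retinol.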

[3] = qHTS assay to identify small molecule antagonists of the retinoic acid receptor (RAR) signaling pathway (AID 1159552; note: nearly all actives have a fitted effect of over 50% in size)
Method in brief: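 Cells of the C3RL4 line were seeded, incubated overnight, then dosed with compounds in DMSO followed immediately by retinol (1 uM final). Six hours later luciferase detection reagent went in; signal was measured after 30 min at RT.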

[4] = qHTS assay to identify small molecule agonists of the retinoic acid receptor (RAR) signaling pathway (AID 1159553); conditions: C3RL4 RARE luciferase reporter, agonist, 6 h; activation: at 73.3 µM (top of the series) unless noted; note: potency is the fitted concentration of half-maximal effect
Method in brief: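 Compounds dissolved in DMSO were pinned onto C3RL4 cells seeded the previous day, and plates were held 6 hr at 37 C. RARE-driven luciferase output was then read by luminescence.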

[5] = qHTS assay to identify small molecule antagonists of the estrogen related receptor (ERR) signaling pathway - cell viability counter screen (AID 1224818)
Method in brief: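 Cytotoxicity check run alongside the ERR antagonist screen: cells exposed to test compounds 17.5 h at 37 C, viability taken as CellTiter-Fluor fluorescence intensity.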

[6] = qHTS assay to identify small molecule antagonists of the estrogen related receptor (ERR) signaling pathway (AID 1224819;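 note: luminescence from an ERR-driven luciferase reporter measured with One-Glo reagent; nearly all actives have a fitted effect of over 50% in size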)
Method in brief: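 ERR reporter cells were plated at 2,000 cells/well and left 6 h at 37 C/5% CO2 before pin-tool transfer of compounds in DMSO. After 18 h at 37 C, One-Glo was added and luminescence was read 30 min later at room temperature.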

[7] = qHTS assay to identify small molecule agonists of the estrogen related receptor (ERR) signaling pathway (AID 1224820)
Method in brief: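 Luminescence readout (One-Glo, 30 min RT) from NTP-supplied ERR cell line exposed to compounds for 18 h at 37 C. Cells seeded 2,000 per well and pre-incubated 6 h before pin-tool compound transfer.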

[8] = tested on: estrogen-related receptor alpha (ERRalpha) with PGC-1alpha coactivator, human; assay: qHTS assay to identify small molecule antagonists of the estrogen related receptor signaling pathway with the pleiotropic PPARgamma coactivator (PGC) (AID 1224821; calls by dose curve;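 note: lower luminescence signal means antagonism of PGC/ERR signalling; nearly all actives have a fitted effect of over 50% in size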)
Method in brief: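 PGC/ERR reporter cells; 6 h pre-incubation 37 C/5% CO2; pin-tool compound in DMSO, 18 h 37 C; One-Glo added, 30 min RT; luminescence read. qHTS antagonist mode.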

[9] = qHTS assay to identify small molecule antagonists of the estrogen related receptor signaling pathway with the pleiotropic PPARgamma coactivator (PGC) cell viability counter screen (AID 1224822)
Method in brief: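 Viable cell signal (CellTiter-Fluor, 30 min, 37 C/5% CO2) was measured in PGC/ERR cells after a 17.5 h compound incubation.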

[10] = qHTS assay to identify small molecule agonists of the estrogen related receptor signaling pathway with the pleiotropic PPARgamma coactivator (PGC) (AID 1224823)
Method in brief: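 Luminescence readout (One-Glo, 30 min RT) from PGC/ERR cell line treated 18 h at 37 C with pin-tool-delivered DMSO compound solutions; cells plated 6 h before dosing. Quantitative HTS format.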

[11] = qHTS assay to identify small molecule antagonists of the estrogen related receptor (ERR) signaling pathway from Tox21 library - cell viability counter screen (AID 1224834); note: nearly all actives have a fitted effect of over 30% in size
Method in brief: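 In this quantitative HTS format, ERR cells receive compounds in DMSO and are incubated for 17.5 h at 37 C. Live-cell protease activity is then detected with CellTiter-Fluor.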

[12] = biological target: Luciferin 4-monooxygenase (Photinus pyralis) (UniProt P08659); assay: qHTS assay to identify small molecule inhibitors of firefly luciferase (AID 1224835); note: nearly all actives have a fitted effect of over 25% in size; note: potency is the fitted concentration of half-maximal effect
Method in brief: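 Biochemical qHTS: compounds run as interplate titrations against purified firefly enzyme, with D-luciferin and ATP each at its KM concentration. Light output recorded by CCD imaging.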

[13] = qHTS assay to identify small molecule agonists of the constitutive androstane receptor (CAR) signaling pathway - cell viability counter screen (AID 1224836); note: nearly all actives have a fitted effect of over 45% in size
Method in brief: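 HepG2-CYP2B6-hCAR, 2500 cells/well, 4 h pre-incubation; cpd 15 conc + PK11195 0.75 uM final; 23 h, 37 C/5% CO2; CellTiter-Fluor, fluorescence.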

[14] = qHTS assay to identify small molecule antagonists of the constitutive androstane receptor (CAR) signaling pathway - cell viability counter screen (AID 1224837); note: nearly all actives have a fitted effect of over 45% in size
Method in brief: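 In quantitative HTS format, compounds at 15 concentrations were applied to HepG2 cells double-transfected with hCAR and CYP2B6-2.2kb under 50 nM CITCO stimulation; live-cell protease activity was read after 23 hr via CellTiter-Fluor.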

[15] = biological target: Nuclear receptor subfamily 1 group I member 3 (Homo sapiens) (UniProt Q14994); assay: qHTS assay to identify small molecule antagonists of the constitutive androstane receptor (CAR) signaling pathway (AID 1224838); note: nearly all actives have a fitted effect of over 40% in size
Method in brief: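 CITCO-stimulated (50 nM final) HepG2 cells stably transfected with hCAR and CYP2B6-2.2kb luciferase were exposed to compounds at 15 concentrations for 24 h at 37 C/5% CO2. A luciferase reagent was added and luminescence recorded after 30 min.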

[16] = qHTS assay to identify small molecule antagonists of the estrogen related receptor signaling pathway with the pleiotropic PPARgamma coactivator (PGC) from Tox21 10K library - cell viability counter screen (AID 1224840; active = well fitted cell-killing curve with a large enough effect in the repeat runs, not every such curve was filed as active; note: nearly all actives have a fitted effect of over 40% in size)
Method in brief: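 Viability counter screen, PGC/ERR cells: 17.5 h compound exposure at 37 C, CellTiter-Fluor fluorescence endpoint.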

[17] = qHTS assay to identify small molecule antagonists of the estrogen related receptor signaling pathway with the pleiotropic PPARgamma coactivator (PGC) from Tox21 10K library (AID 1224841; call rule not given here; note: potency is the fitted concentration of half-maximal effect)
Method in brief: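 In the PGC/ERR line, DMSO solutions of test chemicals are pin-delivered to 2,000 cells/well six hours after dispensing. Following eighteen hours' incubation, One-Glo reagent is added and luminescence recorded.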

[18] = qHTS assay to identify small molecule agonists of the estrogen related receptor signaling pathway with the pleiotropic PPARgamma coactivator (PGC) from Tox21 10K library (AID 1224842); note: nearly all actives have a fitted effect of over 15% in size
Method in brief: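 PGC/ERR reporter cell line, 2,000 cells per well, incubated 6 h at 37 C before 23 nL compound in DMSO was added. After 18 h at 37 C, One-Glo luminescence read following 30 min at room temperature.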

[19] = biological target: Thyrotropin receptor (Homo sapiens) (UniProt P16473); assay: qHTS assay to identify small molecule agonists of the thyroid stimulating hormone receptor (TSHR) signaling pathway (AID 1224843; calls by dose curve; note: nearly all actives have a fitted effect of over 45% in size)
Method in brief: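 HEK293/TSHR, 800 cells/well; cpd 30 min RT; add cAMP-d2 + anti-cAMP-cryptate, 1 h RT; fluorescence read on plate reader. 15-pt titration, n=3.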

[20] = biological target: Nuclear receptor subfamily 1 group I member 3 (Homo sapiens) (UniProt Q14994); assay: qHTS assay to identify small molecule agonists of the constitutive androstane receptor (CAR) signaling pathway (AID 1224839); note: nearly all actives have a fitted effect of over 15% in size; note: potency is the fitted concentration of half-maximal effect;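 for activation: HepG2 cells stably carrying human CAR and a CYP2B6 luciferase reporter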
Method in brief: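 HepG2-CYP2B6-hCAR cells, 2500/well, 4 h pre-incubation; compounds 15 conc.; PK11195 0.75 uM final; 24 h, 37 C/5% CO2; ONE-Glo luciferase read.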

Chain of Thyrotropin receptor (Homo sapiens) (P16473 whole entry, looked up): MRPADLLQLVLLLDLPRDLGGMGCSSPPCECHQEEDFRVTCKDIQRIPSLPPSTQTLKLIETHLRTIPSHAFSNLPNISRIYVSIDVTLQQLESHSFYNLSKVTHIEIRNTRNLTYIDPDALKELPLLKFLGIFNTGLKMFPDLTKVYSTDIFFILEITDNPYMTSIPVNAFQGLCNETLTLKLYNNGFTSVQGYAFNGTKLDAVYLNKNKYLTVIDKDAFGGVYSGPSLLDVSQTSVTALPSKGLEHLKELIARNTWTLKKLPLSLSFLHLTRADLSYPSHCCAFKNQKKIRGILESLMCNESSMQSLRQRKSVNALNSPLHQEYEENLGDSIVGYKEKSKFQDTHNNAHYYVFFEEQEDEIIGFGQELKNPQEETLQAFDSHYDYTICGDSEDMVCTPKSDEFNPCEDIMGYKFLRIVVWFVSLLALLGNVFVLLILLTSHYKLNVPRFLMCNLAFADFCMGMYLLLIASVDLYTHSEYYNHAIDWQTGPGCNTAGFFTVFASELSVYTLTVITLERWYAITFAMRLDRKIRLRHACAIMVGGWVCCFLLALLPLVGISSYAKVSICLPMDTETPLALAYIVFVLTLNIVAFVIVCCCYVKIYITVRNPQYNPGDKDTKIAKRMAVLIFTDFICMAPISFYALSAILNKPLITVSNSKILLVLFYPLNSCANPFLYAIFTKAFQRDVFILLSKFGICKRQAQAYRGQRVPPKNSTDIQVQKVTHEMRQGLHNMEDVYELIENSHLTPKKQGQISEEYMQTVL
Chain of Nuclear receptor subfamily 1 group I member 3 (Homo sapiens) (Q14994 whole entry, looked up): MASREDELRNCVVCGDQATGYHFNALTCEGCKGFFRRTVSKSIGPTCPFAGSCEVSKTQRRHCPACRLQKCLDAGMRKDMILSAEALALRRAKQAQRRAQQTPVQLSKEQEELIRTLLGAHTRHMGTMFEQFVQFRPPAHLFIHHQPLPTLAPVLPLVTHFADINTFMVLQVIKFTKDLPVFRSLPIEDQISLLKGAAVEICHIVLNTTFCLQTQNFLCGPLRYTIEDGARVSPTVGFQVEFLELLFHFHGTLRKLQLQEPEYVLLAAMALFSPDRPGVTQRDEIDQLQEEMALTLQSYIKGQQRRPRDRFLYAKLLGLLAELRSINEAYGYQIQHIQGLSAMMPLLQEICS
Chain of Luciferin 4-monooxygenase (Photinus pyralis) (P08659 whole entry, looked up): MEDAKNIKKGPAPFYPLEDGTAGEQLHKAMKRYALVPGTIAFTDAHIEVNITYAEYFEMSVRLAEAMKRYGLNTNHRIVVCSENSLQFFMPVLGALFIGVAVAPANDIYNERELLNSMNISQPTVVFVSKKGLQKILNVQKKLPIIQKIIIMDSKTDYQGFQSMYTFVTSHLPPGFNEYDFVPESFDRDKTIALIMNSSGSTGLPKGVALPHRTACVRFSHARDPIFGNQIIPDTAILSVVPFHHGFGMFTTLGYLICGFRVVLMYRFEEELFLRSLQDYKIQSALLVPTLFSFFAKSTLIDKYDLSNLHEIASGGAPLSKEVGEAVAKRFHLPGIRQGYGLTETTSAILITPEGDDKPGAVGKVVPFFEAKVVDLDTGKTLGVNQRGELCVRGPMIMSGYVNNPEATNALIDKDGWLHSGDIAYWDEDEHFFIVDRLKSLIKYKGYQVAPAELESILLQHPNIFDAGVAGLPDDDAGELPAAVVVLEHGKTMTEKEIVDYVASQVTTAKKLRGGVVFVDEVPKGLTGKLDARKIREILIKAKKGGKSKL

Structure (SMILES)	Potency [1]	Potency [2]	Potency [3]	Potency [4]	outcome [5]	Potency [6]	outcome [7]	Potency [8]	Potency [9]	outcome [10]	Potency [11]	Potency [12]	Potency [13]	Potency [14]	Potency [15]	Potency [16]	Potency [17]	Potency [18]	Potency [19]	Potency [20]
CN=C(NC#N)NCCSCc1nc[nH]c1C	inactive	inactive	inactive	inactive	inactive	inactive	inactive	inactive	inactive	inactive	inactive	inactive	inactive	inactive	inactive	inactive	inactive	inactive	inactive	
Nc1nc(N)c2nc(-c3ccccc3)c(N)nc2n1	inactive	inactive	inactive	17.4 µM (active) and inactive	inactive		inactive	inactive	inactive		inactive	40.4 µM (active) and 39.9 µM (active)	inactive	inactive	inactive		inactive	inactive	inactive	inactive
CC(=O)OCCC(C)C	inactive	inactive	inactive	inactive							inactive	inactive	inactive	inactive	inactive		inactive	inactive		inactive
Brc1ccc(Oc2ccc(Br)cc2)cc1	inactive	inactive	inactive	inactive							inactive	inactive	inactive	inactive	inactive				inactive	
Cc1ccc([N+](=O)[O-])cc1N	inactive	inactive	inactive	inactive							inactive	inactive	inactive	inactive	inactive	inactive			inactive	inactive
OC1CCCCC1	inactive	inactive	inactive	inactive							inactive	inactive	inactive	inactive	inactive					inactive
CCCOC(=O)NCCCN(C)C	inactive	inactive	inactive	inactive							inactive	inactive	inactive	inactive	inactive				inactive	
CC(C)=CCC/C(C)=C/C=O	inactive	inactive	inactive	inactive							inactive	inactive	inactive		inactive	inactive			inactive	inactive
COc1cc(NC(=O)CC(C)=O)c(OC)cc1Cl	inactive	inactive	inactive	inactive							inactive	inactive	inactive	inactive	inactive	inactive	38.7 µM (active)	inactive	inactive	61.4 µM (active) and 61.1 µM (active)
Nc1cccc(N)n1	inactive	inactive	inactive	inactive							inactive	inactive	inactive	inactive	inactive	inactive				inactive
